Screens deposited in PubChem by several laboratories.
SRC1 inh: inhibits human SRC1 coactivator; Q15788; HEK293 GAL4-SRC1 luciferase reporter, luminescence; inhibition, % at 3.6 µM; hit rate 0.12% among 360,000; AID 588354;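 active = inhibition above the campaign mean plus 3 SD, with each screening campaign given its own cutoff, cut at about 60% in these data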;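 also: 0% = DMSO treated cells and 100% = gossypol at 36 µM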
NR5A2 inv ag: NR5A2 inverse agonism in reporter assay. O00482. HEK293T StAR-luciferase reporter, LRH-1 transfected, 24 h. inhibition, % at 3.6 µM. hit rate 0.13% among 360,000;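 active = inhibition above the mean inhibition of all tested compounds plus 3 SD, cut at about 73% in these data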;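 also: 0% = DMSO wells and 100% = reporter-only cells lacking LRH-1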
Gli-Sufu block: blocks Gli-Sufu signaling in a luciferase reporter. Sufu-KO-LIGHT fibroblasts, Gli luciferase reporter luminescence. inhibition, % at 5 µM. hit rate 0.74% among 340,000;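 active = inhibition above about 55%, limit read from the data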;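 also: 0% = DMSO-treated cells and 100% = wells with medium but no cells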
SRC3 inh: inhibits human SRC3 coactivator. HEK293 GAL4-SRC3 luciferase reporter, luminescence. AID 588352. Q9Y6Q9. hit rate 0.17% among 360,000. inhibition, % at 3.6 µM;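 active = inhibition above a per-campaign cutoff, the mean of all compounds plus 3 SD, cut at about 60% in these data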;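 also: 0% = DMSO-treated cells and 100% = gossypol-treated cells at 36 µM; higher means less SRC3-driven luciferase light from the GAL4 reporter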
Shn3 3UTR inh: inhibitors of Schnurri-3 3'UTR reporter in osteoblasts; Clone20 osteoblast Shn3 3'UTR firefly luciferase, 24 h; inhibition, % at 12.5 µM; hit rate 0.52% among 360,000;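 active = mean inhibition of at least 75% with every replicate also reaching 75%; inconclusive = mean inhibition at least 75% but some replicate below; inactive = mean inhibition below 75%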;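 also: 0% = median of neutral control wells and 100% = pilot-screen positive control compound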
SRC2 inh: inhibits human steroid receptor coactivator 2. AID 651957. inhibition, % at 9 µM. Q15596. hit rate 0.17% among 370,000. HEK293 GAL4-SRC2 luciferase reporter, luminescence;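 active = inhibition above the mean inhibition of all tested compounds plus 3 SD, set per campaign, cut at about 52% in these data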;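 also: 0% = DMSO treated cells and 100% = cells given Gossypol at 36 µM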
Gli antag conf: confirmation of Gli-SUFU pathway antagonists. hit rate 40% among 2,500. shares compounds with Gli-Sufu block. Sufu-KO-LIGHT cells, Gli luciferase reporter, luminescence. inhibition, % at 5 µM;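 active = mean inhibition at 5 µM reaching about 45%, limit read from the data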;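 also: plate controls were DMSO-treated cells for no effect and wells lacking cells for full effect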
Gli cytotox: counter-screen for Gli-SUFU antagonists: cytotoxicity. AID 651994. hit rate 32% among 2,500. cytotoxicity, % at 5 µM. shares compounds with Gli-Sufu block. Sufu-KO-LIGHT cells cytotoxicity, ATP luminescence;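 active = mean cytotoxicity at 5 µM above about 25%, limit read from the data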;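 also: cells exposed to compound overnight for roughly 16 to 18 hours; plate controls were DMSO wells with cells for no effect and medium without cells for full effect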
Wnt3a cs: Wnt3a reporter inhibition counter-screen; shares compounds with Gli-Sufu block; hit rate 20% among 2,500; inhibition, % at 6.25 µM; Wnt-LIGHT cells, Wnt3a-driven luciferase reporter, luminescence;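 active = mean inhibition above about 25%, limit read from the data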
Starred values were filed as active, the others as inactive; ? = inconclusive; / = not tested or not shown. Sampled rows, rich in hits. Any-hit rate of the full collection: about 1.1%.

SMILES	SRC1 inh	NR5A2 inv ag	Gli-Sufu block	SRC3 inh	Shn3 3UTR inh	SRC2 inh	Gli antag conf	Gli cytotox	Wnt3a cs
CC(=O)OCCNc1cc(SC(C)C)c2nonc2c1[N+](=O)[O-]	7	-4	-1	-10	-6	-10	/	/	/
Cc1cc(=O)oc2cc(OCC3CC(c4ccc(Cl)cc4)=NO3)ccc12 (stereo unspecified)	15	2	1	5	3	3	/	/	/
CCOC(=O)NC1CCc2cc(OC)c(OC)c(OC)c2-c2ccc(SC)c(=O)cc21 (stereo unspecified)	-18	17	55*	18	-3	24	56*	68*	26*
Cc1c(/C=N/NC(=O)c2ccccc2O)c2ccccn2c1C(=O)c1ccc(F)cc1	-1	34	79*	17	10	3	71*	1	-128
Clc1ccc(SCCOCCN2CCCCC2)cc1	6	-5	79*	13	-12	11	28	13	-26
COc1ccc(Cn2ccc3ccc(-c4ccc5ccn(Cc6cccc(F)c6)c5c4)cc32)cc1	/	/	/	/	/	9	/	/	/
CCOC(=O)N1C2C=CC(C2)N1C(=O)OCC	-8	1	6	-3	9	-15	/	/	/
CCc1nc(CN2CCCC(C(=O)c3ccc4c5c(cccc35)CC4)C2)c(C)[nH]1 (stereo unspecified)	-2	-4	52	11	74	27	15	6	-44
Cc1nc(NCCN2CCOCC2)c2nnn(Cc3ccccc3Cl)c2n1	17	16	0	15	19	-6	/	/	/
CCCc1c(C(=O)N/N=C(\C)c2ccc(O)cc2)nnn1-c1nonc1N	11	9	-10	-7	4	6	/	/	/
CCN(CC)C(=O)c1oc2ccc(S(=O)(=O)N3CC(C)CC(C)C3)cc2c1C (stereo unspecified)	-20	25	63*	21	91*	14	62*	23	44*
COC(=O)[C@]12C[C@H](CC(=O)N3CCOCC3)C(=O)N(Cc3ccc4c(c3)OCO4)C1=C[C@H](C(C)C)O[C@@H]2C1CC1	/	/	/	/	/	-24	/	/	/
O=S(=O)(NCC1CCCO1)c1ccc(-c2ccc(S(=O)(=O)NCC3CCCO3)cc2)cc1 (stereo unspecified)	19	46	74*	33	79	22	67*	31*	35*
COc1cc(CSc2nnnn2-c2ccc(C)cc2)cc(OC)c1OC	16	49	69*	23	90*	14	68*	27*	40*
C=CCNc1nc2c(c(=O)n(C)c(=O)n2C)n1Cc1ccc(F)cc1	-3	4	54	4	70	20	55*	20	26*
COc1ccc(O)c(/C=N/NC(=O)c2ccc(CSc3nc(C)cc(C)n3)cc2)c1	18	5	63*	26	88*	40	48*	19	41*
Cc1cccc(-c2cccc3c4c([nH]c23)[C@@H]2C[C@H](N(C)C(=O)NC3CCCCC3)[C@H]([C@H](C)O)C(=O)N2CC4)c1	/	/	/	/	/	-3	/	/	/
CN(Cc1ccc(OCC(O)CN2CCCCC2)cc1)Cc1ccnc2ccccc12 (stereo unspecified)	15	25	65*	12	87*	20	46*	21	11
COC(=O)c1ccccc1NC(=O)CSc1nnnn1CC(=O)O	3	10	-11	7	-36	10	/	/	/
CC1=NN(c2nc3ccccc3[nH]2)C(=O)/C1=C/N(C)C	-15	-4	-25	4	13	/	/	/	/
CCc1nnc(NC(=O)CCC(=O)NCC2CCCO2)s1 (stereo unspecified)	8	5	50	-6	11	3	22	23	-14
Cc1cc(C)cc(NC(=O)C2CCC(CNC(=O)[C@@H]3Cc4ccccc4CN3)CC2)c1 (stereo partly specified)	-13	14	57*	13	-5	9	18	11	-59
COc1ccc(CN(C)c2ccc(S(=O)(=O)N3CCN(C)CC3)cc2[N+](=O)[O-])cc1OC	11	30	74*	18	88*	16	74*	35*	45*
CC1=CC2(C(Cc3ccccc3)N(CC3CC3)C(=NC(=O)c3ccccc3)N2C(=O)OCc2ccccc2)n2c(=O)n(-c3ccccc3)c(=O)n2C1 (stereo unspecified)	/	/	/	/	/	-2	/	/	/
Cc1ccc(NC(=O)CCN2CCN(CCO)CC2)cc1	-6	-11	-16	-38	-2	-18	/	/	/
SMILES	SRC1 inh	NR5A2 inv ag	Gli-Sufu block	SRC3 inh	Shn3 3UTR inh	SRC2 inh	Gli antag conf	Gli cytotox	Wnt3a cs
Cc1ccc(S(=O)(=O)N(Cc2ccccc2)c2ccccc2C(=O)NCc2ccco2)cc1	5	-19	96*	2	6	6	23	22	5
COc1ccc(CCNC(=O)Cn2ncc3c2-c2cc(C)ccc2OC3)cc1	/	/	/	/	/	-6	/	/	/
CCOC(=O)c1ccc2c(c1)n(CC)c(/C=C/Nc1ccccc1)[n+]2CC	14	-14	54	21	-34	-1	53*	34*	-13
CN(c1ccc(Cl)cc1)c1cc(=O)n(C)c2ccccc12	5	-15	23	27	9	-39	/	/	/
COc1cccc(-c2nc(CS(=O)(=O)CC(=O)NCCN3CCOCC3)c(C)o2)c1	7	-13	77*	4	-13	-13	21	-1	-6
Cc1ccc(N=CC2=C(O)CC(c3ccc(Cl)cc3)CC2=O)cc1 (stereo unspecified)	-3	0	53	8	0	10	26	10	20
O=c1nc2ccccc2c(NS(=O)(=O)c2ccccc2)n1-c1ccccc1	5	6	83*	20	10	-11	27	15	-15
C=CC(=O)NC1CCCCN(CC)C1=O (stereo unspecified)	/	/	/	/	/	-6	/	/	/
O=C1CSc2ccc(C(=O)N3CCCC(C(=O)N4CCN(c5ccc(F)cc5)CC4)C3)cc2N1 (stereo unspecified)	/	/	/	/	/	10	/	/	/
CCCCCc1ccc(NC(=O)OCCCN2CCC3(CCC(c4ccccc4)CC3)C2=O)cc1 (stereo unspecified)	/	/	/	/	/	16	/	/	/
COc1ccc(/C=C2\Sc3ccc(C(=O)N4CCN(Cc5ccccc5)CC4)cc3N(C)C2=O)cc1OC	11	32	99*	28	65	23	13	13	-7
COc1ccc(F)cc1CSc1nnnn1-c1ccc(O)cc1	9	21	-16	17	32	12	/	/	/
CC(C)N(CCCNC(=O)C1CCC(CNS(=O)(=O)c2ccccc2)CC1)Cc1ccccc1 (stereo unspecified)	1	5	60*	5	64	22	28	18	-10
CCN(Cc1ccccc1)C(=O)COC(=O)c1cc(S(=O)(=O)Nc2ccccc2OC)ccc1O	-10	-4	58*	7	3	-10	7	-3	-50
